# Measured values taken from the supplement of paper PMC9262897, “Low-cost anti-mycobacterial drug discovery using engineered E. coli” (Nature Communications, 2022).
# Where a name gives a salt, the structure may show the parent alone. ± gives the standard deviation of the averaged measurements.
# Columns and labels:
# Assay in all cases: growth (OD600 after 10 h); higher = more growth (less inhibition)
# [1] = tested on: E. coli TESEC Alr+ wild-type control; conditions: compound 0.1 mM; raw OD600 reference: median of DMSO wells 0.241, cell-free background 0.041
# Protocol: (§1)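 TESEC Mtb Alr E. coli, or the Alr+ wild-type control, in 384-well plates with Prestwick library compounds at 0.1 mM and 1% DMSO, across arabinose induction levels of 1E3 to 1E7 nM. Growth is read as OD600 after 10 h at 37 °C in triplicate biological replicates.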
# [2] = tested on: E. coli TESEC Mtb Asd; conditions: compound 0.1 mM
# Protocol: (§2)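 TESEC E. coli strains in which the native enzyme is deleted and replaced by arabinose-inducible Mtb Asd, DapB, CysH or TrpD, each grown in its selective medium. Strains were screened against the Prestwick library at 0.1 mM and 1% DMSO in 384-well format at low and high arabinose induction. Growth is read as OD600 after 10 h in triplicate.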
# [3] = tested on: E. coli TESEC Mtb DapB; conditions: compound 0.1 mM
# Protocol: as §2
# [4] = tested on: E. coli TESEC Alr+ wild-type control; conditions: compound 0.1 mM; raw OD600 reference: median of DMSO wells 0.49, cell-free background 0.052
# Protocol: (§3)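 TESEC Mtb Alr E. coli (ΔaraC ΔtolC ΔentC Δalr ΔdadX, arabinose-inducible Mtb Alr) or the Alr+ wild-type control strain, grown in defined M9-fructose medium without D-alanine in 96-well plates with Prestwick library compounds at 0.1 mM and 1% DMSO. Low Alr induction is 0.1 µM arabinose and high induction is 10 mM arabinose.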
# [5] = tested on: E. coli TESEC Mtb Alr; conditions: compound 0.1 mM
# Protocol: as §3
# [6] = tested on: E. coli TESEC Mtb Alr; conditions: compound 0.1 mM; remark: listed apart in the source
# Protocol: as §1
# [7] = arabinose induction (level): High, raw OD600 reference: median of DMSO wells 0.331, cell-free background 0.041
# [8] = arabinose induction (level): Low, raw OD600 reference: median of DMSO wells 0.417, cell-free background 0.041
# [9] = arabinose induction (level): High, raw OD600 reference: median of DMSO wells […], cell-free background 0.041
# [10] = arabinose induction (level): Low, raw OD600 reference: median of DMSO wells 0.227, cell-free background 0.041
# [11] = arabinose 100 nM, raw OD600 reference: median of DMSO wells 0.413, cell-free background 0.052
# [12] = arabinose 10000000 nM, raw OD600 reference: median of DMSO wells […], cell-free background 0.052
# [13] = arabinose 1000 nM, raw OD600 reference: median of DMSO wells 0.294, cell-free background 0.041
# [14] = arabinose 10000 nM, raw OD600 reference: median of DMSO wells 0.264, cell-free background 0.041
# [15] = arabinose 100000 nM, raw OD600 reference: median of DMSO wells 0.201, cell-free background 0.041
# [16] = arabinose 1000000 nM, raw OD600 reference: median of DMSO wells 0.193, cell-free background 0.041
# [17] = arabinose 10000000 nM, raw OD600 reference: median of DMSO wells 0.146, cell-free background 0.041
SMILES,growth [1],"growth [2, 7]","growth [2, 8]","growth [3, 9]","growth [3, 10]",growth [4],"growth [5, 11]","growth [5, 12]","growth [6, 13]","growth [6, 14]","growth [6, 15]","growth [6, 16]","growth [6, 17]"
Nc1ccc(S(=O)(=O)NC(=O)c2ccccc2)cc1 [Sulfabenzamide],0.256 ± 0.012,0.402 ± 0.12,0.409 ± 0.033,0.221 ± 0.016,0.245 ± 0.018,0.43 ± 0.0081,0.4062 ± 0.0031,0.334 ± 0.025,–,–,–,–,–
CC(=O)O[C@]1(C(C)=O)CC[C@H]2[C@@H]3C=C(Cl)C4=CC(=O)CC[C@]4(C)[C@H]3CC[C@@]21C [Chlormadinone acetate],0.15 ± 0.0069,0.12 ± 0.0098,0.0867 ± 0.0071,0.0988 ± 0.0082,0.109 ± 0.029,0.442 ± 0.0057,0.3733 ± 0.0037,0.203 ± 0.03,–,–,–,–,–
O=C(Nc1ccc([N+](=O)[O-])cc1Cl)c1cc(Cl)ccc1O [Niclosamide],0.0431 ± 0.00067,0.0715 ± 0.017,0.225 ± 0.037,0.174 ± 0.012,0.193 ± 0.043,0.053 ± 0.003,0.0618 ± 0.0064,0.0616 ± 0.00076,–,–,–,–,–
"COCCc1ccc(OCC(O)CNC(C)C)cc1 (racemic) [Metoprolol-(+,-) (+)-tartrate salt]",0.225 ± 0.0047,0.311 ± 0.028,0.466 ± 0.038,–,–,–,0.399 ± 0.008,0.3498 ± 0.0028,0.306 ± 0.018,0.266 ± 0.014,0.203 ± 0.013,0.199 ± 0.0081,0.141 ± 0.0035
NCCCC[C@H](N[C@@H](CCc1ccccc1)C(=O)O)C(=O)N1CCC[C@H]1C(=O)O [Lisinopril],0.257 ± 0.0039,0.35 ± 0.051,0.4 ± 0.031,0.212 ± 0.0046,0.316 ± 0.057,0.49 ± 0.035,0.41 ± 0.015,0.343 ± 0.0091,–,–,–,–,–
O=P(O)(O)C(Cl)(Cl)P(=O)(O)O [Clodronate],0.248 ± 0.0073,0.336 ± 0.042,0.403 ± 0.025,0.223 ± 0.024,0.212 ± 0.024,0.528 ± 0.084,0.411 ± 0.0072,0.303 ± 0.0027,–,–,–,–,–
CNC[C@H](O)[C@@H](O)[C@H](O)[C@H](O)CO [Meglumine],0.237 ± 0.0045,0.325 ± 0.022,0.408 ± 0.066,0.199 ± 0.049,0.235 ± 0.017,0.548 ± 0.015,0.404 ± 0.019,0.356 ± 0.011,–,–,–,–,–
Cn1c(NCCN(CCO)CCCc2ccc([N+](=O)[O-])cc2)cc(=O)n(C)c1=O [Nifekalant],0.241 ± 0.011,0.179 ± 0.017,0.428 ± 0.057,–,–,–,0.4 ± 0.015,0.298 ± 0.02,0.301 ± 0.0034,0.248 ± 0.003,0.168 ± 0.0095,0.144 ± 0.0052,0.145 ± 0.002
O=C(O)c1cc(=O)c2c(OCC(O)COc3cccc4oc(C(=O)O)cc(=O)c34)cccc2o1 [Cromolyn disodium salt],0.2571 ± 0.0016,0.389 ± 0.04,0.489 ± 0.01,0.189 ± 0.013,0.228 ± 0.034,0.602 ± 0.064,0.403 ± 0.011,0.361 ± 0.01,–,–,–,–,–
CC(C)c1c(C(=O)Nc2ccccc2)c(-c2ccccc2)c(-c2ccc(F)cc2)n1CC[C@@H](O)C[C@@H](O)CC(=O)O [Atorvastatin],0.12 ± 0.0024,0.169 ± 0.018,0.169 ± 0.018,0.171 ± 0.018,0.183 ± 0.031,0.217 ± 0.011,0.352 ± 0.058,0.175 ± 0.037,–,–,–,–,–
Cn1c([N+](=O)[O-])cnc1COC(N)=O [Ronidazole],0.226 ± 0.0055,0.241 ± 0.036,0.338 ± 0.016,0.187 ± 0.0036,0.253 ± 0.031,0.458 ± 0.0079,0.4333 ± 0.0022,0.285 ± 0.011,–,–,–,–,–
Cc1cc(C(C)(C)CC(C)(C)C)ccc1OCCOCC[N+](C)(C)Cc1ccccc1 [Methyl benzethonium chloride],0.0446 ± 0.0012,0.0532 ± 0.001,0.0608 ± 0.0092,0.0545 ± 0.0014,0.0542 ± 0.00078,0.0474 ± 0.00066,0.0556 ± 0.0023,0.0529 ± 0.0018,–,–,–,–,–
CC(=O)Oc1cc(C(F)(F)F)ccc1C(=O)O [Triflusal],0.224 ± 0.0053,0.218 ± 0.009,0.367 ± 0.082,0.207 ± 0.0034,0.206 ± 0.015,0.555 ± 0.033,0.376 ± 0.011,0.315 ± 0.011,–,–,–,–,–
C#C[C@]1(O)CC[C@H]2[C@@H]3[C@H](C)CC4=C(CCC(=O)C4)[C@H]3CC[C@@]21C [Tibolone],0.141 ± 0.0097,0.167 ± 0.036,0.316 ± 0.047,0.17 ± 0.0045,0.172 ± 0.0081,0.393 ± 0.015,0.362 ± 0.046,0.137 ± 0.003,–,–,–,–,–
O=C1[C@H](CC[C@H](O)c2ccc(F)cc2)[C@@H](c2ccc(O)cc2)N1c1ccc(F)cc1 [Ezetimibe],0.0438 ± 0.00074,0.101 ± 0.082,0.0479 ± 0.0012,0.0503 ± 0.003,0.04873 ± 0.00038,0.0525 ± 0.0014,0.0636 ± 0.0051,0.061 ± 0.01,–,–,–,–,–
CO/N=C(\C(=O)N[C@@H]1C(=O)N2C(C(=O)O)=C(COC(C)=O)CS[C@H]12)c1csc(N)n1 [Cefotaxime sodium salt],0.0395 ± 0.00046,0.0625 ± 0.0074,0.0606 ± 0.002,0.0632 ± 0.014,0.0489 ± 0.0033,0.0462 ± 0.0019,0.0466 ± 0.0015,0.0529 ± 0.0023,–,–,–,–,–
C1CCC(C(CC2CCCCN2)C2CCCCC2)CC1 (stereo not drawn) [Perhexiline maleate],0.0393 ± 0.0002,0.04767 ± 0.00047,0.048 ± 0.0016,0.0462 ± 0.0004,0.0474 ± 0.002,0.0486 ± 0.00055,0.168 ± 0.18,0.0522 ± 0.0012,–,–,–,–,–
OCCN1CCN(CCCN2c3ccccc3Sc3ccc(C(F)(F)F)cc32)CC1 [Fluphenazine dihydrochloride],0.0421 ± 0.0038,0.0496 ± 0.00091,0.0515 ± 0.0021,0.0483 ± 0.00055,0.15 ± 0.1,0.04827 ± 0.00025,0.286 ± 0.21,0.0529 ± 0.00081,–,–,–,–,–
Cc1cc(=O)oc2cc(O)ccc12 [Hymecromone],0.227 ± 0.0065,0.317 ± 0.033,0.411 ± 0.013,0.198 ± 0.0059,0.208 ± 0.032,–,0.406 ± 0.017,0.355 ± 0.0061,–,–,–,–,–
CC(=O)Nc1nnc(S(N)(=O)=O)s1 [Acetazolamide],0.249 ± 0.017,0.361 ± 0.014,0.394 ± 0.051,0.211 ± 0.015,0.253 ± 0.077,0.436 ± 0.042,0.408 ± 0.011,0.317 ± 0.05,–,–,–,–,–
